About 8,800 targets were measured; listed, in parts, are those with a hit and a random draw of the rest. About 0.5% of all pairs of compound and target were hits.
How the values were obtained:
Test in all cases: log2 fold change, soluble protein after heating vs DMSO (PISA); higher = thermal stabilisation; K562 lysate, 10 uM; active = over 0.2 and 3.5 SD of the protein, either way, in both replicates (recomputed)
alvocidib = compound: CN1CC[C@H](c2c(O)cc(O)c3c(=O)cc(-c4ccccc4Cl)oc23)[C@H](O)C1 [alvocidib]
In short: (§1)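 Soluble protein was defined as the supernatant remaining after 21,000xg for 90 min, following pooling of heated aliquots and adjustment to 0.5% NP-40 at 4°C. Before that, crude K562 extract at 1 mg/mL protein in PBS pH 7.4 with 1 mM MgCl2 was treated with 10 μM compound for 30 min and heated for 3 min across 48°C-58°C. Quantification used TMTpro 16plex LC-MS/MS with channel sums equalised, and values are log-two fold changes in thermal stability relative to solvent controls from duplicates.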

Tubastatin A = compound: CN1CCc2c(c3ccccc3n2Cc2ccc(C(=O)NO)cc2)C1 [Tubastatin A]
In short: as §1

[1] = compound: CNC(=O)C1=CC=CC=C1NC2=NC(=NC=C2Cl)NC3=C(C=C(C=C3)N4CCOCC4)OC
In short: as §1

defactinib = compound: CNC(=O)c1ccc(Nc2ncc(C(F)(F)F)c(NCc3nccnc3N(C)S(C)(=O)=O)n2)cc1 [defactinib]
In short: as §1

[2] = compound: CNc1nc(-c2ccc3c(N)n[nH]c3c2)cc(N2C[C@@H](C(=O)NC3CCCCC3)CC[C@H]2C)n1
In short: as §1

encorafenib = compound: COC(=O)N[C@@H](C)CNc1nccc(-c2cn(C(C)C)nc2-c2cc(Cl)cc(NS(C)(=O)=O)c2F)n1 [encorafenib]
In short: as §1

[3] = compound: COC(=O)[C@H](CCSC)NC(=O)C1=C(C=C(C=C1)NC[C@H](CS)N)C2=CC=CC=C2
In short: as §1

alisertib = compound: COc1cc(Nc2ncc3c(n2)-c2ccc(Cl)cc2C(c2c(F)cccc2OC)=NC3)ccc1C(=O)O [alisertib]
In short: as §1

[4] = compound: COc1cc2nc(-c3cc(F)ccc3O)nc(N[C@@H]3CNC[C@H]3C(C)(C)O)c2cc1OC
In short: as §1

gefitinib = compound: COc1cc2ncnc(Nc3ccc(F)c(Cl)c3)c2cc1OCCCN1CCOCC1 [gefitinib]
In short: as §1

Measured: log2 fold change

C18orf25 (UniProt Q96B23)
UniProt Q96B23, sequence (Q96B23 whole entry, looked up): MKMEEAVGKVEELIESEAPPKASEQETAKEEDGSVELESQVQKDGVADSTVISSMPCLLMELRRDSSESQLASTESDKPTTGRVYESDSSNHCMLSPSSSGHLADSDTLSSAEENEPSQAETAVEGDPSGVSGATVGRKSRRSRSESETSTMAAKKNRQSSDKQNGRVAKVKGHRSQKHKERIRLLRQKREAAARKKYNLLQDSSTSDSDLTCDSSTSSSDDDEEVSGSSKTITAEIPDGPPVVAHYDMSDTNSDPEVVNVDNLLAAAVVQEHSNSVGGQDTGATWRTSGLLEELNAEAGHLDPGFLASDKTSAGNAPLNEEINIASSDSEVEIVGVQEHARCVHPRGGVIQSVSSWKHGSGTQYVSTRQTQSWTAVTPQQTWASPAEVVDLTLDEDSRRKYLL
inactive: alvocidib -0.014 | Tubastatin A 0.123 | [1] 0.034 | defactinib 0.084 | [2] 0.041 | encorafenib -0.005 | [3] -0.067 | alisertib 0.019 | [4] -0.027 | gefitinib 0.029

CHD9 (UniProt Q3L8U1)
inactive: alvocidib 0.027 | Tubastatin A 0.055 | [1] -0.064 | defactinib -0.147 | [2] -0.137 | alisertib -0.369 | gefitinib 0.111

ATG13 isoform 2 (UniProt O75143)
UniProt O75143, sequence (O75143 whole entry, looked up): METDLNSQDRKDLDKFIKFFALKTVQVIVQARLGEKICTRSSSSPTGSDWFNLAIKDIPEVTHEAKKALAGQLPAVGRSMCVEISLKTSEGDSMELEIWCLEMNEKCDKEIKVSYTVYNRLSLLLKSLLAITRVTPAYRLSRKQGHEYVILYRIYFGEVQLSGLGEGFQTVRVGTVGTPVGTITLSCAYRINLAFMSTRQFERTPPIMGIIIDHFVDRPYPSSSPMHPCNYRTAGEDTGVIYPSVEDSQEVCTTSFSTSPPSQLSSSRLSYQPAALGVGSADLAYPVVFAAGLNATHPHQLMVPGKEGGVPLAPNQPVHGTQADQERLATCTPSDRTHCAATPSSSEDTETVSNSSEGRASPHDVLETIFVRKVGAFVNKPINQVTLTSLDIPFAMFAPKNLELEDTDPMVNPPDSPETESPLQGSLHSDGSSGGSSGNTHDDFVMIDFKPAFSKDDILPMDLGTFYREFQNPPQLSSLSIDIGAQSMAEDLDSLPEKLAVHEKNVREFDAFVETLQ
inactive: alvocidib -0.106 | Tubastatin A -0.035 | [1] 0.013 | defactinib 0.03 | [2] 0.026 | encorafenib 0.054 | [3] -0.045 | alisertib 0.038 | [4] 0.017 | gefitinib -0.013

CDK17 isoform 2 (UniProt Q00537)
inactive: Tubastatin A -0.015 | [1] -0.051 | defactinib 0.139 | [2] -0.018 | encorafenib 0.099 | [3] -0.129 | alisertib -0.121 | gefitinib -0.132
active: alvocidib 0.599

CCAR2 (UniProt Q8N163)
inactive: alvocidib -0.052 | Tubastatin A -0.096 | [1] 0.001 | defactinib 0.018 | [2] -0.02 | encorafenib 0.014 | [3] 0.011 | alisertib 0.014 | [4] 0 | gefitinib 0.003

BRAT1 (UniProt Q6PJG6)
UniProt Q6PJG6, sequence (Q6PJG6 whole entry, looked up): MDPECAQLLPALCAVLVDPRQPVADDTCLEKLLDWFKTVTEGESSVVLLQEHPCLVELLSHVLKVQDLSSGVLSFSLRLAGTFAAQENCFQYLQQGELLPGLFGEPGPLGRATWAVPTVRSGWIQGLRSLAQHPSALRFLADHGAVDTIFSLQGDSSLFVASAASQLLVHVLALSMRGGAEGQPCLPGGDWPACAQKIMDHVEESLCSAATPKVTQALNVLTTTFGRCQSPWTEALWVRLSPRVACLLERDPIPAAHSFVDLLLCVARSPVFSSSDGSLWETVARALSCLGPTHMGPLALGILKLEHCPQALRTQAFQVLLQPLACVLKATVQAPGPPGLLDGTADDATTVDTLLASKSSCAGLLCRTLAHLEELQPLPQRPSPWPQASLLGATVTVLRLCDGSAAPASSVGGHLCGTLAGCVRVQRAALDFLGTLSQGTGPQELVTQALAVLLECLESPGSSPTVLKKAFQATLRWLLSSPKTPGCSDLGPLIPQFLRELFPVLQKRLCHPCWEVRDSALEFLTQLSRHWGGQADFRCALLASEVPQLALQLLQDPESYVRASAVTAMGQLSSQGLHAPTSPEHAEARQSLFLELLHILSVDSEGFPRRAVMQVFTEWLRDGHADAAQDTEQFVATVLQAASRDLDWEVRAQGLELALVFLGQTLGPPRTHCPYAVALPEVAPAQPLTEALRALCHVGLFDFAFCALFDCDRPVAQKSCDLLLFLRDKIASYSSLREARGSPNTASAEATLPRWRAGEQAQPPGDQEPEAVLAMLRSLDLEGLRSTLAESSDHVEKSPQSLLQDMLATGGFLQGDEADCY
inactive: alvocidib -0.018 | Tubastatin A -0.143 | [1] 0.031 | defactinib -0.046 | [2] -0.041 | encorafenib 0.01 | [3] 0.024 | alisertib -0.008 | [4] 0.018 | gefitinib -0.007

CARHSP1 (UniProt Q9Y2V2)
inactive: alvocidib 0.031 | Tubastatin A 0.065 | [1] 0.009 | defactinib -0.033 | [2] 0.078 | encorafenib -0.013 | [3] -0.055 | alisertib -0.014 | [4] 0.01 | gefitinib -0.029

C3orf33 (UniProt Q6P1S2)
inactive: alvocidib -0.166 | Tubastatin A 0.124 | [1] -0.084 | defactinib 0.224 | [2] 0.115 | alisertib -0.13 | [4] -0.111 | gefitinib 0.006

CCDC85B (UniProt Q15834)
UniProt Q15834, sequence (Q15834 whole entry, looked up): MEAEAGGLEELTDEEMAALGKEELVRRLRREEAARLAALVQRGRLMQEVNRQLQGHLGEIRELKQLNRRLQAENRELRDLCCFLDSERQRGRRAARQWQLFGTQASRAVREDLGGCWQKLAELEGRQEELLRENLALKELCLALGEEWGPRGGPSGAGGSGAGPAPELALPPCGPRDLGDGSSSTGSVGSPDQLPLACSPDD
active: [4] -0.508
inactive: alvocidib 0.016 | Tubastatin A 0.016 | [1] 0.217 | defactinib 0.183 | [2] -0.08 | encorafenib 0.255 | [3] -0.481

BNIP3 (UniProt Q12983)
inactive: alvocidib -0.065 | Tubastatin A -0.058 | [1] 0.076 | [2] 0.081 | encorafenib 0.015 | [3] 0.018 | alisertib -0.043 | [4] -0.128 | gefitinib 0.021

ATXN2 (UniProt F8WB05)
inactive: alvocidib -0.051 | Tubastatin A 0.23 | [1] 0.101 | defactinib -0.063 | [2] -0.03 | encorafenib -0.033 | [3] 0.023 | [4] 0.033

CCNC (UniProt P24863)
UniProt P24863, sequence (P24863 whole entry, looked up): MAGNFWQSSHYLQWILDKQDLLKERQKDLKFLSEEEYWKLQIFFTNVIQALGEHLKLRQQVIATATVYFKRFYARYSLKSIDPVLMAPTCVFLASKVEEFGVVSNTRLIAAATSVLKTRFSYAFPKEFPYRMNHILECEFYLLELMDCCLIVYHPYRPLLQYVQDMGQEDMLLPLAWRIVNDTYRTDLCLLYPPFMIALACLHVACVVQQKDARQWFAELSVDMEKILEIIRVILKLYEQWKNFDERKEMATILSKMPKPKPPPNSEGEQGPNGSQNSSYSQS
inactive: alvocidib 0.182 | Tubastatin A -0.079 | [1] -0.018 | defactinib -0.073 | [2] -0.052 | encorafenib 0.041 | [3] 0.039 | alisertib 0.009 | [4] -0.05 | gefitinib 0.017

CCPG1 isoform 5 (UniProt Q9ULG6)
UniProt Q9ULG6, sequence (Q9ULG6 whole entry, looked up): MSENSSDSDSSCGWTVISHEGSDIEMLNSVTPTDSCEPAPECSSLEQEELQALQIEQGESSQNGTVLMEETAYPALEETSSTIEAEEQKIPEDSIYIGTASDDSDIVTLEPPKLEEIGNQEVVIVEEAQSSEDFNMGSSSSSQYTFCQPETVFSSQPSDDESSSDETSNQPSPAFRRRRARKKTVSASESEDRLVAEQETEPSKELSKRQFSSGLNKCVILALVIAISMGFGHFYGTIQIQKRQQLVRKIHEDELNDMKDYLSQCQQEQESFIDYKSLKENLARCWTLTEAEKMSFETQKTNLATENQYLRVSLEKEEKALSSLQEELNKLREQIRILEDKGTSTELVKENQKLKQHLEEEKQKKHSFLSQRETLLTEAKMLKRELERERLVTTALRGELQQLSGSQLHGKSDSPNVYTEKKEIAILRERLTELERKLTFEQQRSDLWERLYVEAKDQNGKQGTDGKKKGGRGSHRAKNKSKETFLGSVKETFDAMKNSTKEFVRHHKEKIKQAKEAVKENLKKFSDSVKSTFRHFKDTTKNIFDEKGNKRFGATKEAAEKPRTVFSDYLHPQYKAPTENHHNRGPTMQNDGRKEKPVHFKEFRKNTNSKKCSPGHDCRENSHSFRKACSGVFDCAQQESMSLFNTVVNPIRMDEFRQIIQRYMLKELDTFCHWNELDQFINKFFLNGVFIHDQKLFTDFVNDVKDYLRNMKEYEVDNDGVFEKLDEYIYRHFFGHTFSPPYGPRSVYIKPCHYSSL
inactive: alvocidib 0.029 | Tubastatin A 0.006 | [1] 0.028 | defactinib -0.03 | [2] -0.02 | encorafenib 0.049 | [3] -0.165 | alisertib -0.073 | gefitinib -0.061
active: [4] 0.303

CEP152 (UniProt O94986)
inactive: alvocidib -0.077 | Tubastatin A -0.061 | [1] 0.019 | defactinib 0.019 | [2] 0.182 | encorafenib -0.064 | [3] 0.04 | alisertib -0.007 | gefitinib 0.008

ATG10 (UniProt Q9H0Y0)
inactive: alvocidib 0.106 | Tubastatin A -0.035 | [1] 0.01 | defactinib -0.037 | [2] -0.022 | encorafenib 0.024 | [3] 0.025 | alisertib 0.032 | gefitinib 0.04

CHCHD2 (UniProt Q9Y6H1)
inactive: alvocidib -0.061 | Tubastatin A 0.031 | [1] -0.003 | defactinib -0.079 | [2] -0.024 | encorafenib -0.044 | [3] -0.126 | alisertib -0.051 | [4] -0.033 | gefitinib 0.28

BUD23 isoform 3 (UniProt O43709)
inactive: alvocidib -0.126 | Tubastatin A 0.14 | [1] 0.026 | defactinib -0.046 | [2] -0.052 | encorafenib -0.017 | [3] 0.036 | alisertib 0.082 | [4] 0.085 | gefitinib 0.054

CACUL1 (UniProt Q86Y37)
UniProt Q86Y37, sequence (Q86Y37 whole entry, looked up): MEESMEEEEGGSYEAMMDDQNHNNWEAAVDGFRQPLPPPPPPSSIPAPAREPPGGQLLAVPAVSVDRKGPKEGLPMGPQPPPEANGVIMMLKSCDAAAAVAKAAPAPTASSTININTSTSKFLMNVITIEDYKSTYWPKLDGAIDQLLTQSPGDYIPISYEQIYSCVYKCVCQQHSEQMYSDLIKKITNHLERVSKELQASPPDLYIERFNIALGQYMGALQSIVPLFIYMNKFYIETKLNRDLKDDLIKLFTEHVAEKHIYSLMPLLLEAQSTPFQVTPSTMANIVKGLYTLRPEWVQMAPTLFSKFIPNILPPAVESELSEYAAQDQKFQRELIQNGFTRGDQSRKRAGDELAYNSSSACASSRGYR
inactive: alvocidib 0.022 | Tubastatin A -0.029 | [1] -0.027 | defactinib 0.027 | [2] -0.04 | encorafenib -0.02 | [3] -0.042 | [4] 0.212

BTRC (UniProt Q9Y297)
UniProt Q9Y297, sequence (Q9Y297 whole entry, looked up): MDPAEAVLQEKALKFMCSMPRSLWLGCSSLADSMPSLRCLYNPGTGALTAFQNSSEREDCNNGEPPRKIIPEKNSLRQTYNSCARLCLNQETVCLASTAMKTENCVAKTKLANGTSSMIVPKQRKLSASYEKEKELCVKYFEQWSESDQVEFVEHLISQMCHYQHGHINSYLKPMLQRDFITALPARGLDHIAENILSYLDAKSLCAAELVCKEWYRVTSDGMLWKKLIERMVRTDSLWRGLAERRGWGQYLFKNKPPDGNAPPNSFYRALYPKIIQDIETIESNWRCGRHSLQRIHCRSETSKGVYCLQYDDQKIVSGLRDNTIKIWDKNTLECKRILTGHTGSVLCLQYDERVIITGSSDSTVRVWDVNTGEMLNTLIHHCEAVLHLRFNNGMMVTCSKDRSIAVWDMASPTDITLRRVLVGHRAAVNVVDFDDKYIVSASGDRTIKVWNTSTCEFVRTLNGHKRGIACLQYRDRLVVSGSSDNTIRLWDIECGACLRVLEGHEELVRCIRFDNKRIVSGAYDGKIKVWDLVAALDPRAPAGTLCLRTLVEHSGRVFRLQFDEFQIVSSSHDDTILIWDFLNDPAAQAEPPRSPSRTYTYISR
inactive: alvocidib -0.05 | Tubastatin A -0.019 | [1] -0.049 | defactinib -0.018 | encorafenib 0.035 | [3] 0.172 | alisertib -0.022 | [4] 0.096 | gefitinib -0.058

CHD3 isoform 3 (UniProt Q12873)
inactive: alvocidib 0.003 | Tubastatin A -0.074 | [1] 0.015 | defactinib 0.006 | [2] 0.02 | encorafenib 0.029 | [3] 0.085 | alisertib 0.047 | [4] 0.01 | gefitinib -0.014

C8orf88 (UniProt P0DMB2)
inactive: alvocidib 0.072 | Tubastatin A -0.064 | [1] 0.07 | [2] -0.015

CALM2 (UniProt P0DP24)
inactive: alvocidib -0.063 | Tubastatin A 0.018 | [1] -0.059 | defactinib -0.016 | [2] 0.124 | encorafenib 0.03 | [3] -0.085 | alisertib 0.011 | [4] 0.026 | gefitinib -0.13

BBS7 (UniProt Q8IWZ6)
inactive: alvocidib 0.027 | Tubastatin A -0.123 | [1] -0.028 | defactinib -0.212 | [2] -0.042 | encorafenib 0.024 | [3] 0.091 | alisertib 0.123 | gefitinib -0.016

BCAR1 isoform 6 (UniProt P56945)
inactive: alvocidib 0.074 | Tubastatin A -0.009 | [1] 0.009 | defactinib -0.032 | [2] 0.012 | encorafenib 0.018 | [3] 0.014 | alisertib 0.009 | [4] 0.08 | gefitinib 0.065

ATF7IP2 (UniProt Q5U623)
inactive: alvocidib -0.197 | Tubastatin A 0.071 | [1] -0.065 | defactinib -0.072 | alisertib 0.003 | [4] 0.064 | gefitinib 0.044

CARD9 (UniProt Q9H257)
inactive: alvocidib -0.011 | Tubastatin A -0.099 | [1] 0.043 | defactinib 0.05 | [2] 0.038 | encorafenib -0.06 | [3] 0.068 | alisertib -0.004 | [4] 0.009 | gefitinib -0.021

CAMK2G isoform 8 (UniProt Q13555)
active: alvocidib 0.334
inactive: Tubastatin A -0.098 | [1] 0.223 | defactinib 0.006 | [2] 0.034 | encorafenib -0.199 | [3] -0.007 | alisertib -0.013 | [4] 0.144 | gefitinib -0.013

CCNA2 (UniProt P20248)
inactive: alvocidib 0.044 | Tubastatin A 0.011 | [1] -0.002 | defactinib 0.037 | [2] -0.017 | encorafenib 0.005 | [3] -0.012 | alisertib -0.029 | [4] 0.176 | gefitinib 0.019

AUH (UniProt Q13825)
inactive: alvocidib 0.221 | Tubastatin A 0.147 | [1] 0.057 | defactinib -0.169 | [2] 0.049 | encorafenib 0.015 | [3] 0.023 | [4] -0.052

CEP128 (UniProt Q6ZU80)
inactive: alvocidib -0.294 | Tubastatin A 0.565 | defactinib -0.052 | [2] -0.037 | encorafenib 0.064 | [3] 0.031

ATXN2 (UniProt F8WB06)
inactive: [2] -0.09

CDKL5 (UniProt O76039)
UniProt O76039, sequence (O76039 whole entry, looked up): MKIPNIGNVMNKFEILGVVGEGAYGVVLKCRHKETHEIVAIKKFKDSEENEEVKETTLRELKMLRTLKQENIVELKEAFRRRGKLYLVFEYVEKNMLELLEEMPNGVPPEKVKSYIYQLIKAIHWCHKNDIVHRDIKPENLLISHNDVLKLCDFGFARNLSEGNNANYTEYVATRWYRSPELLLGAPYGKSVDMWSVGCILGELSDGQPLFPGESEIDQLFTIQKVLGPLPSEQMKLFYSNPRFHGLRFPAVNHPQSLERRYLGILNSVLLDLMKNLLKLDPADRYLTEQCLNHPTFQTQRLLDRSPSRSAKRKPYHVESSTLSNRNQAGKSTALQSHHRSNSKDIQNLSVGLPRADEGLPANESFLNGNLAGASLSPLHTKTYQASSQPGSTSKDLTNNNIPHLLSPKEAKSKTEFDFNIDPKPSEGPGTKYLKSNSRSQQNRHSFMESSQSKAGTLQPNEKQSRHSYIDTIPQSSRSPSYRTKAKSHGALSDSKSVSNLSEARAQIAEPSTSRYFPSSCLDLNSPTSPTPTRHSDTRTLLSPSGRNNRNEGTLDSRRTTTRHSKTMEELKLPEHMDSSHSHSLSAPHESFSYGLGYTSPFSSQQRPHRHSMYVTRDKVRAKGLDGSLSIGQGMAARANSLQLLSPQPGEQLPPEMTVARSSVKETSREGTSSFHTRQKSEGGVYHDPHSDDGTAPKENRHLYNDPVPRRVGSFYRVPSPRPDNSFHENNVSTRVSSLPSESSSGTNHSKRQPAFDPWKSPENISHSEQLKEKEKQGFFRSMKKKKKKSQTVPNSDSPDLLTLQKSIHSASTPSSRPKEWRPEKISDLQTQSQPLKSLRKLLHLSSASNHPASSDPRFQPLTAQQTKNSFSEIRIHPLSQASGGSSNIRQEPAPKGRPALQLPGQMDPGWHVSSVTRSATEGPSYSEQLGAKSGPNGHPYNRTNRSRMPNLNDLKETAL
inactive: defactinib 0.55 | [2] -0.052 | encorafenib -0.038 | [3] -0.116 | [4] 0.058
active: alvocidib 1.14
